High-throughput results from PubChem BioAssay.
uPA generation: qHTS for Inhibitors of Cell Surface uPA Generation; 0.31% of 330,000 active; cell surface uPA generation assay, qHTS; Potency, µM (top dose mostly 38.3 µM), without a hit: at the top dose activity change, negative = inhibition, hits mostly inhibitors; active means well fitted inhibition curve with a large enough effect; inconclusive means small, poorly fitted or top-dose-only effect; inactive means no such curve, though single readings can be large or run the other way; tested in mouse RAW 264.7 cells; further: potency means the concentration at half of the fitted maximal effect; on the % scale 0 is the no-effect control and ±100 the full control effect; nearly all actives have a fitted effect of over 55% in size
ClpP mod: qHTS Assay for Activators of ClpP; 1.9% of 340,000 active; Potency, µM (titrated, usually from 57.5 µM), without a hit: at the top dose activity change, negative = active; purified B. subtilis ClpP, FRET peptide cleavage, 20 min; ATP-dependent Clp protease proteolytic subunit (Bacillus subtilis (strain 168)), P80244; active means well fitted falling curve with a large enough effect; inconclusive means small, poorly fitted or top-dose-only effect; inactive means no such curve, though single readings can be large or run the other way; further: potency means the concentration at half of the fitted maximal effect; the source files actives as falling curves though it sought activators and does not explain the sign; nearly all actives have a fitted effect of over 65% in size
Target sequence (P80244 whole entry, looked up): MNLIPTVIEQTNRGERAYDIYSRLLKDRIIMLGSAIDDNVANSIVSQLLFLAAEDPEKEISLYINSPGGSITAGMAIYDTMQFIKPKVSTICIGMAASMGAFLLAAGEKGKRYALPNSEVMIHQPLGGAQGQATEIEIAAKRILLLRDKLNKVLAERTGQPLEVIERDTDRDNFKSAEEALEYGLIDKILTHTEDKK
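Buffer: 100 mM Tris/HCl pH8, 100 mM KCl, 0.05% low protease BSA, 2.5% glycerol, 0.01% Tween-20. ClpP 10 microg/mL final; 20 min RT; delta FRET normalized to ADEP and DMSO controls.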
Sfp inh: qHTS Assay for Inhibitors of Bacillus subtilis Sfp phosphopantetheinyl transferase (PPTase) | 4'-phosphopantetheinyl transferase ffp (Bacillus subtilis), Q9F4F7 | Potency, µM, for the others: largest response in the series, negative = inhibition, usual class: inhibitors | 3.5% of 310,000 active | Biochemical Sfp PPTase activity, qHTS;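 further: the enzyme is Sfp with the accession as filed and its product quenches rhodamine fluorescence; potency means the concentration at half of the fitted maximal effect; 0% = enzyme reaction without inhibitor and -100% = no enzyme wells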
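Fluorescence-quenching assay with 15 nM Sfp, 5 uM rhodamine-CoA and 12.5 uM BHQ-2-labelled ybbR peptide in pH 7.6 Hepes/MgCl2 buffer. Enzyme was pre-incubated with compound for 15 min at room temperature. Rate was taken from the 30-min fluorescence change (525/598 nm).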
TCR act: Activators of T cell receptors: qHTS campaign | primary human leukocytes, anti-CD3, IL-2 HTRF, 48 h | Potency, µM (highest dose often 9.22 µM), for the others: at the highest dose activation of IL-2 secretion, hits mostly activators | 330,000 tested, under 10 active; further: % of control where 0% means no effect
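HTRF read-out of IL-2 secretion: europium cryptate donor excited at 320nm, d2 acceptor emission at 665nm. Cells were primary human leukocytes incubated 48 hr with compounds and a-CD3 beads, supplying TCR signal only.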
Starred values were filed as active, the others as inactive; [ ] = dose if it differs, or a comment. Hits are enriched below; roughly 4.2% of the tested compounds scored in any of these assays. Unless noted, the call rests on the fitted dose curve; in most records, active means well fitted curve in the direction sought with a large enough effect; inconclusive means small, poorly fitted or top-dose-only effect, or another doubt; inactive means no such curve, though single readings can be large; an effect the other way counts as inactive or inconclusive.

For COc1cc(/C=N/NC(=O)C2=NNC(=O)C2C)ccc1O (stereo not given) the results were uPA generation 1.5%, ClpP mod 0.6%, Sfp inh 50.1µM* and TCR act 6.6%.
For CCOC(=O)NC(=O)CSc1cc(C)c2cc(C)cc(C)c2n1 the results were uPA generation 5.8%, Sfp inh 44.7µM* and TCR act -9.7%.
`CCNc1sc(C(=O)c2cccs2)c(N)c1C#N` gave uPA generation 1.2%, ClpP mod 13.2%, Sfp inh 44.7µM* and TCR act 4.5%.
`Nc1nc(SCC(=O)Nc2cccc([N+](=O)[O-])c2)n[nH]1` gave uPA generation -0.2% and TCR act 4.2%.
Screening Cc1ccc(-c2csc(=S)[nH]2)cc1 returned uPA generation 7.0%, ClpP mod 2.1%, Sfp inh 35.5µM* and TCR act 9.0%.
Screening c1ccn2cc(-c3ccc4c(c3)OCCO4)nc2c1 returned uPA generation 3.16µM*, ClpP mod 4.4%, Sfp inh -18.8% and TCR act 2.9%.
For COc1ccc2[nH]c3c(=O)n(Cc4ccc(C(=O)N5CCC(C(N)=O)CC5)cc4)c(=S)[nH]c3c2c1 the results were uPA generation 6.0%, ClpP mod 6.0%, Sfp inh 22.4µM* and TCR act -5.5%.
`Cc1ccc(NC(=O)Cn2c(=O)n(Cc3ccco3)c(=O)c3oc4ccccc4c32)cc1C` gave ClpP mod -0.9%.
`COC(=O)c1scc(-c2ccc(C)cc2)c1S(=O)(=O)N1CCN(c2ccc(C(C)=O)cc2)CC1` gave ClpP mod -2.3%.
CCOC(=O)C1=C(C)N=c2s/c(=C/c3ccc(OCC(=O)O)cc3)c(=O)n2C1c1ccc(F)cc1 (stereo not given) was read as uPA generation -8.4%, ClpP mod 0.3%, Sfp inh 79.4µM* and TCR act 1.8%.
Screening C=CCN1c2ccccc2[C@]23C[C@@H](C(=O)OC)N(C(=O)c4ccc(Br)cc4)C2=NC(C(=O)OC)=C(C(=O)OC)[C@H]13 returned uPA generation 5.62µM*, ClpP mod -1.9%, Sfp inh 21.6% and TCR act -1.5%.
For CCCN(CCC)CCNC(=O)CS(=O)Cc1nc(-c2ccc(OC)c(OC)c2)oc1C (stereo not given) the results were ClpP mod 31.6µM*.
Screening CCN(C(=O)Cc1ccccc1OC)c1nnc(-c2ccncc2)s1 returned uPA generation 2.1%, ClpP mod -4.4%, Sfp inh -9.6% and TCR act -2.9%.
Screening Cn1cc(-c2ccc(C(=O)Nc3cccc(Oc4ccccc4)c3)c3occc23)cn1 returned ClpP mod 22.4µM*.
For Cc1cccc(NC(=S)N2CCC(NC(=O)c3cccc(F)c3)CC2)c1 the results were uPA generation -2.8%, Sfp inh 4.1% and TCR act -7.7%.
For CCn1cc(CNCc2cn(C)nc2-c2ccc(C3CCCCC3)cc2)cn1 the results were uPA generation -1.9%, Sfp inh -4.0% and TCR act 3.6%.
`Cc1ccc(Cn2c(SCc3cccnc3)nc3c2c(=O)n(C)c(=O)n3C)cc1` gave uPA generation -4.5%, ClpP mod -1.0%, Sfp inh -9.6% and TCR act -0.2%.
CNc1nc(-c2c[nH]c3ccccc23)cs1 was read as uPA generation -1.1%, ClpP mod -5.4%, Sfp inh 56.2µM* and TCR act 6.8%.
Screening COc1ccc2[nH]cc(CCNc3nc(-c4cccnc4)nc4ccccc34)c2c1 returned Sfp inh -30.1%.
CN(C)CCNC(=O)/C(=C/c1ccc(-c2ccc(Cl)cc2Cl)o1)NC(=O)c1ccccc1 was read as uPA generation 7.5%, ClpP mod -7.1%, Sfp inh 39.8µM* and TCR act 9.2%[46.1 µM].
Cn1c(-[n+]2c(-c3ccccc3)cc(-c3ccccc3)cc2-c2ccccc2)nc2cc([N+](=O)[O-])ccc21 was read as uPA generation 0.3%, ClpP mod -1.0%, Sfp inh 22.4µM* and TCR act -3.6%[46.1 µM].
Screening Cc1cc(NC(=O)c2cc(Cl)ccc2Cl)ccc1-c1cc2ccccc2oc1=O returned ClpP mod 11.2µM*.
For CCc1occc(=O)c1Oc1cc(NN2CCCCC2)c([N+](=O)[O-])cc1[N+](=O)[O-] the results were uPA generation -22.0%, ClpP mod 0.3%, Sfp inh 8.5% and TCR act 1.9%.
`CCc1n[nH]c2c1C(=O)CC(C)(C)C2` gave uPA generation -2.6%, ClpP mod 25.1µM*, Sfp inh 12.7% and TCR act 2.7%.
